In PubChem BioAssay (NCATS):
Records with an inconclusive call do not appear. Entries that show only a call come without a potency. Calls of active or inactive are those of the source. The call rests on the fitted dose curve; in most records, active means well fitted cell-killing curve with a large enough effect; inconclusive means small, poorly fitted or top-dose-only effect, or effect the other way; inactive means no such curve, though single readings can be large or run the other way.

test: Quantitative High-Throughput drug screen in 47 multiple myeloma cell lines against the NCATS MIPE library collection: FR4_PLB cell viability assay (AID 1918924; further: nearly all actives have a fitted effect of over 35% in size); settings: FR4_PLB myeloma cells viability, CellTiter-Glo ATP, 48 h; series mostly up to 45.8 µM
Source text: PI: Beverly A. Mock Ph.D.
Laboratory of Cancer Biology and Genetics,
Center for Cancer Research, National Cancer Institute,
National Institute of Health, Bethesda, Maryland
Drug resistance and disease progression are common in multiple myeloma (MM) patients, underscoring the need for new therapeutic combinations. […] We hypothesized that effective combinations would reduce MYC expression and enhance p16 activity. […] These preclinical data identify potentially useful drug combinations for evaluation in drug-resistant MM and reveal potential mechanisms of combined drug sensitivity.
Described herein is the primary MIPE qHTS used to cherrypick compounds. Validated compounds were then further tested for potential synergistic activiy.
[1] Peat TJ, Gaikwad SM, Dubois W, Gyabaah-Kessie N, Zhang S, Gorjifard S, Phyo Z, Andres M, Hughitt VK, Simpson RM, Miller MA, Girvin AT, Taylor A, Williams D, D'Antonio N, Zhang Y, Rajagopalan A, Flietner E, Wilson K, Zhang X, Shinn P, Klumpp-Thomas C, McKnight C, Itkin Z, Chen L, Kazandijian D, Zhang J, Michalowski AM, Simmons JK, Keats J, Thomas CJ, Mock BA. Drug combinations identified by high-throughput screening promote cell cycle transition and upregulate Smad pathways in myeloma. Cancer Lett. 2023 Aug 1;568:216284. doi: 10.1016/j.canlet.2023.216284. Epub 2023 Jun 24. PMID: 37356470; PMCID: PMC10408729.
SEQUENCE No. (e.g., 1, 2, 3, etc.); […] (e.g., Cells, Incubation, Reagent, etc.); VALUE and DESCRIPTION.
1; Cells; 5 uL; white, solid bottom 1536-well Greiner assay plate.
2; Compounds; 23 nL; Kalypsis pin tool (Wako USA) equipped with a 1536-well pin head to transfer to the assay plates.
3; Incubation; 48 hours; 37C incubation.
4; Reagent;5uL; CellTiter Glo (Promega).
5; Detector; 425V; Luminescence; Viewlux PerkinElmer.
NOTES (numbers refer to Sequence numbers above)
1. The cell-based screening methods employed in this study were like those previously published. Briefly, the corresponding myeloma cell lines were screened in 1,536-well plates with 500 cells, 5-uL per well for inhibition of cell viability (assessed by measuring ATP levels with CellTiterGlo).
2. NCATS MIPE 4.0 library of approved and investigational drugs were added using the Kalypsis pin tool. Wells treated with DMSO only for 100% viability and media only wells for 0% viability were used as controls.
3. The assay plates were covered and incubated for 48 hours in a 37C, 5% CO2 incubator with controlled humidity.
4. After 48 hours, CellTilter-GloTM luminescent substrate mix (Promega) reagent was added to the assay plate and plates we incubated for 5 min at room temperature.
5. Signal was measured as median relative luminescence units on a ViewLux (PerkinElmer) multiplate reader.
[1] Heske CM, Davis MI, Baumgart JT, Wilson K, Gormally MV, Chen L, Zhang X, Ceribelli M, Duveau DY, Guha R, Ferrer M, Arnaldez FI, Ji J, Tran HL, Zhang Y, Mendoza A, Helman LJ, Thomas CJ. Matrix Screen Identifies Synergistic Combination of PARP Inhibitors and Nicotinamide Phosphoribosyltransferase (NAMPT) Inhibitors in Ewing Sarcoma. Clin Cancer Res. 2017 Dec 1;23(23):7301-7311. doi: 10.1158/1078-0432.CCR-17-1121. Epub 2017 Sep 12. PMID: 28899971; PMCID: PMC6636827.
Potency means the concentration at half of the fitted maximal effect.

Row | Compound | Potency
1 | O=C1CN2Cc3c(ccc(Cl)c3Cl)N=C2N1 | inactive
2 | FC(F)(F)c1ccc(C=Cc2nc(COc3ccc(CCCCn4ccnn4)cc3)co2)cc1 | 0.0662 µM (active)
3 | COc1ccc(-c2oc3c(CC=C(C)C)c(O)cc(O)c3c(=O)c2O)cc1 | 20.9 µM (active)
4 | CCn1c(-c2nonc2N)nc2cncc(CNC3CCNCC3)c21 | inactive
5 | CCNC(=O)Nc1ccc(Oc2ncnc(N)c2C=NOC)cc1Cl | 3.72 µM (active)
6 | Clc1ccc(C2(c3ccc(-c4cn[nH]c4)cc3)CCNCC2)cc1 | 20.9 µM (active)
7 | COc1c(C)c2c(c(O)c1CC=C(C)CCC(=O)OCCN1CCOCC1)C(=O)OC2 | 5.26 µM (active)
8 | CCCCC[C@H](O)C=C[C@H]1[C@H](O)CC(=O)[C@H]1CC=CCCCC(=O)O | inactive
9 | Cn1c(=O)c(-c2c(Cl)cccc2Cl)cc2cnc(Nc3cccc(C(=O)O)c3)nc21 | 5.26 µM (active)
10 | CNC(=O)c1cc(Oc2ccc(NC(=O)Nc3ccc(Cl)c(C(F)(F)F)c3)c(F)c2)ccn1 | 23.5 µM (active)
11 | NCC1CCC(C(=O)O)CC1 (stereo not given) | inactive
12 | COc1cc2c(cc1Cc1cccc(Cl)c1F)c(=O)c(C(=O)O)cn2[C@H](CO)C(C)C | 20.9 µM (active)
13 | Fc1ccc(C(c2ccc(F)cc2)N2CCN(CC=Cc3ccccc3)CC2)cc1 | inactive
14 | Cc1ccc2c(c1)C(=O)[C@]1(O)CCN(c3ccccc3)C1=N2 | inactive
15 | C[C@@H](O)[C@H]1C(=O)N2C(C(=O)OCOC(=O)C(C)(C)C)=C(SC3CN(C4=NCCS4)C3)[C@H](C)[C@H]12 | inactive
16 | CCOC(=O)N1CCN([N+]([O-])=NOc2cc(ON=[N+]([O-])N3CCN(C(=O)OCC)CC3)c([N+](=O)[O-])cc2[N+](=O)[O-])CC1 | 4.69 µM (active)
17 | CNC(=O)[C@H](CC1=CN=C2C=CCC=C12)NC(=O)[C@@H](CC(=O)NO)CC(C)C | inactive
18 | O=c1[nH]nc(OCCCc2ccc(Cl)cc2)c(NCc2cccnc2)c1Br | 16.6 µM (active)
19 | COC(=O)[C@H](c1ccccc1Cl)N1CCc2sccc2C1 | inactive
20 | C[C@]12CCC3=C4CCC(=O)C=C4CC[C@@H]3[C@H]1CC[C@@]2(O)CC#N | inactive

Row | Compound | Potency
21 | CC1(C)OC2CC3C4CC(F)C5=CC(=O)C=CC5(C)C4C(O)CC3(C)[C@]2(C(=O)CO)O1 (stereo not given in full) | inactive
22 | CN(C)CCOc1ccc(-c2nc(-c3ccc4c(c3)CCC4=NO)c(-c3ccncc3)[nH]2)cc1 | 18.7 µM (active)
23 | NC(=O)c1ncn([C@@H]2O[C@H](CO)[C@@H](O)[C@@H]2O)n1 | inactive
24 | N#CC(c1ccnc(NCCc2cccnc2)n1)c1nc2ccccc2s1 (stereo not given) | 20.9 µM (active)
25 | C[C@]12C=CC(=O)C=C1CC[C@@H]1[C@@H]2[C@@H](O)C[C@@]2(C)[C@@H]1CC[C@]2(O)C(=O)CO | inactive
26 | N=C1SC(=Cc2ccc(-c3ccc4c(c3)C(=O)NC4=O)o2)C(=O)N1c1ccc(Br)cc1 | 3.32 µM (active)
27 | COC(=O)Nc1ccc(-c2nc(N3CCOCC3)c3cnn(C4CCN(C(=O)OC)CC4)c3n2)cc1 | 1.05 µM (active)
28 | COc1ccc(C=CC(=O)Nc2ccccc2C(=O)O)cc1OC | inactive
29 | C=C1c2cccc(O)c2C(O)=C2C(=O)[C@@]3(O)C(O)=C(C(N)=O)C(=O)[C@@H](N(C)C)[C@@H]3[C@@H](O)[C@H]12 | 16.6 µM (active)
30 | Cn1cc(-c2ccc3nnc(Sc4ccc5ncccc5c4)n3n2)cn1 | inactive
31 | O=C1NC(=O)C(=Cc2ccc(-c3ccc(F)cc3O)o2)S1 | inactive
32 | CN(C)c1ccc(-c2nc3ncc(Cl)c(N4CCN(CC(=O)Nc5nccs5)CC4)c3[nH]2)cc1 | 2.09 µM (active)
33 | C[C@@H]1[C@H](C)CC[C@]2(C(=O)O)CC[C@]3(C)C(=CC[C@@H]4[C@@]5(C)CC[C@H](O)C(C)(C)[C@H]5CC[C@]43C)[C@@H]12 | 42.9 µM (active)
34 | CS(=O)(=O)c1ccc(C2=C(c3ccccc3)C(=O)OC2)cc1 | inactive
35 | CNC(=O)c1ccc2c(C(=Nc3cccc(CN(C)C)c3)c3ccccc3)c(O)[nH]c2c1 | inactive
36 | COc1cc2nccc(Oc3ccc(NC(=O)Nc4cc(C)on4)c(Cl)c3)c2cc1OC | 20.9 µM (active)
37 | CN1CC(=O)N2C(Cc3c([nH]c4ccccc34)[C@H]2c2ccc3c(c2)OCO3)C1=O (stereo not given in full) | inactive
38 | C[C@@H](O[C@H]1OCCN(Cc2n[nH]c(=O)[nH]2)[C@@H]1c1ccc(F)cc1)c1cc(C(F)(F)F)cc(C(F)(F)F)c1 | 29.6 µM (active)
39 | CC1(C)C(N(O)C(=O)Nc2ccc(Cl)cc2)N(c2ccc(Cl)cc2)C(=O)N1CC(=O)NN=CC=Cc1ccc([N+](=O)[O-])o1 (stereo not given) | 13.2 µM (active)
40 | Nc1ccn([C@@H]2O[C@H](CO)[C@@H](O)[C@H]2O)c(=O)n1 | inactive
